Results as given in PubChem BioAssay AID1159580 (chemical genetic matrix, 2015).
The whole screen tested about 5,500 compounds, of which about 2,000 (36%) were called active. Inconclusive results (about 18%) are left out. No stated cut-off is given here; in the data, active means normalized growth mostly below about 0.91 (no sharp cut-off); inconclusive means no clear call, values can overlap the other calls; inactive means mostly above about 0.92. The list shows a part of the results.

Assay: chemical genetic growth profiling, strain panel (AID 1159580);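 further: tested at 20 µM; growth read once vehicle control cultures reached saturation at 30 °C; 1 = growth at the plate median or of vehicle wells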
Conditions: growth OD
[1] = S. cerevisiae deletion strains, locus YGR078C, strain PAC10, stronger effect = lower value
[2] = S. cerevisiae deletion strains, locus YJR075W, strain HOC1, stronger effect = lower value
[3] = S. cerevisiae deletion strains, locus YNL153C, strain GIM3, stronger effect = lower value
[4] = S. cerevisiae deletion strains, locus YPL241C, strain CIN2, stronger effect = lower value

Measured: normalized growth

COc1cc2c(cc1OC)-c1cc(=Nc3c(C)cc(C)cc3C)n(C)c(=O)n1CC2
inactive: S. cerevisiae deletion strains, locus YAL040C, strain CLN3, stronger effect = lower value 0.995 | S. cerevisiae deletion strains, locus YCL061C, strain MRC1 (second series), stronger effect = lower value 0.998 | S. cerevisiae deletion strains, locus YDR363W, strain ESC2, stronger effect = lower value 1 | S. cerevisiae deletion strains, locus YER002W, strain NOP16, stronger effect = lower value 1.02 | [1] 1.01 | [2] 0.97 | S. cerevisiae deletion strains, locus YMR307W, strain GAS1, stronger effect = lower value 0.998 | [3] 0.999 | S. cerevisiae deletion strains, locus YNL175C, strain NOP13, stronger effect = lower value 0.996 | S. cerevisiae deletion strains, locus YNL197C, strain WHI3, stronger effect = lower value 1.01 | S. cerevisiae deletion strains, locus YNL224C, strain SQS1, stronger effect = lower value 1.01 | S. cerevisiae deletion strains, locus YOR083W, strain WHI5 (second series), stronger effect = lower value 1.02 | [4] 0.993

c1cc(C2CCCCC2)ccc1C1CCCCC1
inactive: S. cerevisiae deletion strains, locus YAL013W, strain DEP1, stronger effect = lower value 1.01 | S. cerevisiae deletion strains, locus YBR229C, strain ROT2, stronger effect = lower value 1 | S. cerevisiae deletion strains, locus YCL061C, strain MRC1, stronger effect = lower value 0.965 | S. cerevisiae deletion strains, locus YDL101C, strain DUN1, stronger effect = lower value 0.968 | S. cerevisiae deletion strains, locus YDR150W, strain NUM1, stronger effect = lower value 0.958 | S. cerevisiae deletion strains, locus YEL061C, strain CIN8, stronger effect = lower value 1.01 | [1] 0.982 | S. cerevisiae deletion strains, locus YHR030C, strain SLT2, stronger effect = lower value 0.878 | S. cerevisiae deletion strains, locus YHR087W, strain rtc3, stronger effect = lower value 1.04 | S. cerevisiae deletion strains, locus YJR043C, strain POL32, stronger effect = lower value 1 | [2] 1.03 | S. cerevisiae deletion strains, locus YLR039C, strain RIC1, stronger effect = lower value 1.05 | S. cerevisiae deletion strains, locus YLR058C, strain SHM2 (second series), stronger effect = lower value 1.02 | S. cerevisiae deletion strains, locus YLR085C, strain ARP6, stronger effect = lower value 1.04 | S. cerevisiae deletion strains, locus YLR262C, strain YPT6, stronger effect = lower value 1.04 | S. cerevisiae deletion strains, locus YML094W, strain GIM5, stronger effect = lower value 1.02 | S. cerevisiae deletion strains, locus YMR219W, strain ESC1, stronger effect = lower value 1.04 | S. cerevisiae deletion strains, locus YMR263W, strain SAP30, stronger effect = lower value 1 | [3] 0.983 | S. cerevisiae deletion strains, locus YNL298W, strain CLA4 (second series), stronger effect = lower value 0.987 | S. cerevisiae deletion strains, locus YNL322C, strain KRE1, stronger effect = lower value 1.01 | S. cerevisiae deletion strains, locus YNR030W, strain Alg12, stronger effect = lower value 0.967 | S. cerevisiae deletion strains, locus YOL006C, strain TOP1, stronger effect = lower value 0.893 | S. cerevisiae deletion strains, locus YPL055C, strain LGE1, stronger effect = lower value 1.05 | [4] 1 | S. cerevisiae deletion strains, locus YPR135W, strain CTF4, stronger effect = lower value 1.05 | S. cerevisiae strains, strain wild type, stronger effect = lower value 0.973
